# Source: the supplement of paper PMC12636033
# ± gives the standard deviation of the averaged measurements. Over roughly 33,000 sequences, “E-score (rank enrichment, -0.5 to 0.5)” has its median near -0.0075; the highest 2% begin near 0.23. Many of the other results were omitted from the sample, so the highest values are more common in it than they were.
# Test system: WT Max(13-93) synthetic (M65Nle)
# Assay: PBM 8-mer E-score (E-score (rank enrichment, -0.5 to 0.5)); higher = stronger preferential binding
# Description: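 Protein binding microarray (universal PBM chip covering all 10-mers in fixed probe flanks) with chemically synthesized human Max(13-93) bHLH-LZ analogs (not full-length Max) bearing noncanonical residues (hArg, Tha, Aib, Nle at 65) and aromatic Cys staples. Read-out per 8-mer (and its reverse complement): E-score (rank-based enrichment, -0.5 to 0.5) and Z-score of median probe intensity.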
row,Sequence,PBM 8-mer E-score
1,GCGCTCTA,-0.19 ± 0.062
2,AATCCTCT,0.079 ± 0.071
3,GTATGTCA,0.246 ± 0.028
4,AGTATAAT,0.259 ± 0.07
5,TCGGTTCA,-0.0182 ± 0.1
6,CATGATGC,0.124 ± 0.073
7,TGTGTTAA,0.226 ± 0.034
8,CATTAGTA,0.0683 ± 0.015
9,AATGCATC,0.163 ± 0.044
10,AATCATGC,0.168 ± 0.0099
11,GCGTGGTA,0.215 ± 0.12
12,GCATGTCA,0.208 ± 0.011
13,ATCTGATC,-0.138 ± 0.17
14,CCCCTTAG,-0.25 ± 0.047
15,GTTCAGCA,0.0207 ± 0.087
16,CAATGTGG,0.133 ± 0.072
17,ATTTATAC,0.188 ± 0.078
18,CGACATGC,0.18 ± 0.013
19,CACCCTCC,0.202 ± 0.054
20,ACGCGCGA,0.114 ± 0.066
21,AACGAAGC,-0.00685 ± 0.13
22,GACGTCGC,-0.091 ± 0.13
23,AGTACACG,0.233 ± 0.032
24,CTAATTAG,0.0687 ± 0.053
25,TATAATCA,0.257 ± 0.014

row,Sequence,PBM 8-mer E-score
1,TAAAACCA,0.148 ± 0.056
2,ACCATTCA,0.233 ± 0.0053
3,AGACAGCG,-0.103 ± 0.063
4,ACTGCAGT,-0.0688 ± 0.15
5,CACGTGTC,0.4823 ± 0.0015
6,GAACGTGA,-0.00116 ± 0.019
7,TACTTGGA,0.0409 ± 0.043
8,CTACCCGC,-0.143 ± 0.13
9,CCTTTTTA,0.171 ± 0.029
10,CACATGTA,0.379 ± 0.0071
11,ATACGCAC,0.0776 ± 0.052
12,CACATACA,0.00143 ± 0.16
13,GACGAGTA,0.0201 ± 0.095
14,GCACACGA,0.121 ± 0.081
15,CGAGGCCG,-0.243 ± 0.075
16,CAACCACG,0.301 ± 0.041
17,TCAACTCA,-0.088 ± 0.024
18,CGTTACTA,0.108 ± 0.1
19,ATGGCGAA,0.104 ± 0.068
20,ACAATCTG,0.065 ± 0.027
21,GAGAAATA,0.0631 ± 0.15
22,AGGCGCTG,-0.0811 ± 0.026
23,ATCACACA,0.266 ± 0.071
24,CCAACCCC,-0.0495 ± 0.05
25,TAATCACA,0.201 ± 0.049

row,Sequence,PBM 8-mer E-score
1,GATAGGTA,0.24 ± 0.073
2,ATGCACAC,0.239 ± 0.079
3,TCTACAAA,0.0553 ± 0.18
4,AACAACAC,0.248 ± 0.025
5,GGTGGCAC,-0.131 ± 0.071
6,GCATGCAC,0.277 ± 0.0097
7,ATGTCATA,0.1682 ± 0.0013
8,AGGCACAC,-0.00413 ± 0.014
9,GATAATCA,0.253 ± 0.14
10,CCCGCCCC,0.285 ± 0.14
11,AATTAAAC,0.218 ± 0.018
12,CTGCATAA,0.0963 ± 0.024
13,GCGTGCTA,0.197 ± 0.0073
14,CTATAAGA,0.00621 ± 0.13
15,TGACAACA,0.0331 ± 0.06
16,CCATGTAC,0.0683 ± 0.0021
17,ATAGGCTA,0.00221 ± 0.094
18,TGGACGAA,0.138 ± 0.011
19,ACGTGCTA,0.311 ± 0.019
20,ACGCTAAA,-0.0749 ± 0.18
21,ACGCCCTC,0.0691 ± 0.11
22,ATCGGCCA,-0.199 ± 0.054
23,ACGCCAGC,-0.269 ± 0.085
24,AACATACT,0.0867 ± 0.12
25,AATAACAA,0.264 ± 0.018

row,Sequence,PBM 8-mer E-score
1,TCACACGA,0.0202 ± 0.039
2,CACATGCA,0.305 ± 0.031
3,CCTAACAA,0.11 ± 0.026
4,GGTGTTTA,-0.0165 ± 0.02
5,AGGGCGTA,0.122 ± 0.028
6,TCGGGAGA,-0.0551 ± 0.06
7,AGCATGTC,0.157 ± 0.0017
8,ACATGGCC,0.232 ± 0.14
9,GGTTTAAA,0.233 ± 0.043
10,AAGCACGA,0.125 ± 0.0091
11,GTTTCCGA,0.0231 ± 0.1
12,AACCCAAG,0.00894 ± 0.087
13,CCGAAACC,-0.199 ± 0.026
14,TATAAATA,0.208 ± 0.025
15,AGGGGAAT,0.0772 ± 0.04
16,GGGTGTTA,-0.0337 ± 0.14
17,CTGTTGCA,0.0892 ± 0.013
18,ACAATTCA,0.0972 ± 0.033
19,AACGCAAA,-0.144 ± 0.021
20,CGCACTGA,-0.179 ± 0.032
21,AACTATTG,0.139 ± 0.033
22,ACTTGGGG,0.0672 ± 0.1
23,AAATTCGG,0.0747 ± 0.038
24,TTTATAAA,0.176 ± 0.057
25,ACATGAAG,0.0102 ± 0.026

row,Sequence,PBM 8-mer E-score
1,ATACACGA,0.194 ± 0.032
2,CAAATAGC,0.0495 ± 0.0037
3,CTCAAGAA,0.026 ± 0.0068
4,GGTAAACA,0.0182 ± 0.025
5,TCCGGACA,-0.0731 ± 0.033
6,CATATAAA,0.295 ± 0.098
7,GGCAGACC,-0.189 ± 0.022
8,AGCACAGC,-0.163 ± 0.16
9,GTGGGGAA,0.205 ± 0.11
10,CGGCAGAC,-0.218 ± 0.039
11,CTTTGTTA,0.195 ± 0.042
12,AATAAAAG,0.206 ± 0.037
13,CTAGACGC,-0.0678 ± 0.01
14,TAAAAACA,0.25 ± 0.0036
15,AATAAATA,0.168 ± 0.017
16,TGTGCACA,0.132 ± 0.071
17,AATCGCCG,-0.197 ± 0.032
18,TTATAAAA,0.215 ± 0.03
19,CACGCGCG,0.224 ± 0.034
20,CCCGGTAA,-0.114 ± 0.034
21,ACCTGTCT,0.0145 ± 0.064
22,ACATGTAA,0.317 ± 0.0085
23,TAGATTAA,0.154 ± 0.027
24,AAATTGTT,0.0622 ± 0.024
25,GTAGTACA,0.0953 ± 0.0039

row,Sequence,PBM 8-mer E-score
1,ATAATTTA,0.228 ± 0.014
2,ATACTAAC,0.159 ± 0.022
3,GAATAACA,0.242 ± 0.094
4,ACGTGTCG,0.339 ± 0.0083
5,AGCATGCT,0.165 ± 0.028
6,ATATATAT,0.0942 ± 0.12
7,CTTAATGC,0.162 ± 0.095
8,GTTTTGCA,0.108 ± 0.019
9,ACGTGCAG,0.325 ± 0.063
10,TGCTTGAA,0.0947 ± 0.15
11,TATGACGA,0.0259 ± 0.072
12,AGGATGTG,-0.105 ± 0.014
13,ATAATATG,0.2169 ± 0.00097
14,AACGCGTC,-0.0583 ± 0.0094
15,AAGGTGAC,-0.1212 ± 0.00044
16,ATTTTGTG,0.145 ± 0.021
17,GTATAAAC,0.097 ± 0.035
18,CTATATGA,0.0892 ± 0.063
19,CTCGCGGC,-0.138 ± 0.055
20,TATGATCA,0.0122 ± 0.2
21,AATGCACG,0.245 ± 0.045
22,ATATGTTA,0.284 ± 0.051
23,CCGCGTGA,0.172 ± 0.0086
24,CCGTGAAA,-0.0191 ± 0.012
25,CATAACAC,0.236 ± 0.016

row,Sequence,PBM 8-mer E-score
1,ATGCATCG,0.0483 ± 0.15
2,CAGATTGG,-0.114 ± 0.072
3,GCGTGATA,0.157 ± 0.0055
4,ACCCTATC,-0.0509 ± 0.049
5,ACACACAA,0.0899 ± 0.06
6,ACTGCAAT,-0.0126 ± 0.077
7,ACGTGCGC,0.279 ± 0.03
8,GAAGTTCC,-0.122 ± 0.051
9,ACCTTTTA,0.027 ± 0.18
10,GTGATTAA,0.296 ± 0.066
11,ATGACAAT,0.264 ± 0.018
12,GCATATGC,0.245 ± 0.008
13,CAGGGGTC,-0.0985 ± 0.052
14,ACAAGCAA,0.239 ± 0.01
15,AAATACGC,0.237 ± 0.027
16,CTATTAAA,0.173 ± 0.011
17,ATATGTTG,0.0792 ± 0.065
18,CCCGGAGC,-0.218 ± 0.06
19,GAAACAAA,0.238 ± 0.025
20,CGCAATGC,-0.0961 ± 0.12
21,CATAAAAC,0.0726 ± 0.027
22,GTGTTATA,0.215 ± 0.0088
